# Bioassay records as filed in PubChem BioAssay.
# Sampled rows, rich in hits. Any-hit rate of the full collection: about 2.3%.
# KKLEB cytotox = counter-screen for CF NF-kB inhibitors: cytotoxicity | activity change (cytotoxicity), % at 5 µM | hit rate 0.36% among 360,000 | KKLEB CF airway cells viability, ATPlite luminescence, overnight; hits give low values; cells stimulated with P. aeruginosa culture filtrate;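 active means corrected activity change at or below -50% at 5 µM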
# hiPSC survival = increases survival of single human iPS cells; hiPSC single-cell survival, ATPlite luminescence; 100% = ROCK inhibitor wells, 0% = DMSO; survival enhancement, % at 20 µM; hit rate 0.044% among 360,000; in the data active means survival enhancement above about 18%;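 further: cells exposed to compounds for 16 hours before the ATP read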
# LGR2 antag = blocks bursicon-induced cAMP signaling via Drosophila LGR2. HEK293 LGR2, CRE-luciferase, bursicon-stimulated, 4 h. inhibition, % at 9.99 µM. hit rate 0.35% among 380,000;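 active means drop in luminescence signal, shown as inhibition above about 50% in the replicate tests, limit read from the data, passing the limit was not always enough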;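 further: agonist challenge used bursicon conditioned medium at about half maximal strength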
# CF NFkB block = inhibitors of cystic fibrosis induced NF-kB | KKLEB NF-kB-GFP reporter, PAF-induced, GFP fluorescence overnight | inhibition, % at 5 µM | hit rate 0.86% among 360,000;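 active means at least 50% inhibition at 5 µM, scaled per plate between neutral and stimulator controls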;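 further: PAF is a Pseudomonas aeruginosa culture filtrate used as stimulus; plate controls were PAF-stimulated DMSO wells for no effect and unstimulated DMSO wells for full effect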
# TWEAK Fn14 block = TWEAK-Fn14 signaling inhibition | inhibition, % at 10 µM | TWEAK-stimulated Fn14 reporter cells, luciferase luminescence, 8 h | AID 1159606 | hit rate 2% among 360,000; in the data active means inhibition above about 50%
# HIF-2a block = blocks HIF-2a reporter activity. 786-0 RCC cells HIF-2a reporter, luciferase luminescence, overnight. inhibition, % at 18.8 µM. hit rate 0.72% among 360,000. AID 624352;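 active means inhibition of the luminescence signal of 40% or more relative to plate controls, in a single-dose primary screen at 18.75 µM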
# The depositor's hits bear a star; / = no result shown.
SMILES,KKLEB cytotox,hiPSC survival,LGR2 antag,CF NFkB block,TWEAK Fn14 block,HIF-2a block
O=C(O)c1cc(NC(=O)C2CCCO2)cc(C(=O)O)c1 (configuration not stated),1.4,-0.7,10.9,-14.8,30.6,15.2
O=C(Cn1c2ccccc2c(=O)c2ccccc21)N/N=C/c1cc([N+](=O)[O-])ccc1N1CCCCCC1,-24.5,-1.0,/,16.9,1.5,13.7
COc1ccc(C(=O)/C=C/c2ccc(N3CCCCC3)c([N+](=O)[O-])c2)c(OC)c1,3.8,5.1,14.8,-7.7,14.0,40.6*
CC1(C)Cc2c(C#N)c(NCC3CCCO3)nc(-c3ccco3)c2CO1 (configuration not stated),-5.9,19.6*,/,4.5,-7.6,22.7
Cc1ccc(S(=O)(=O)c2cc3ccccc3oc2=Nc2ccc3c(c2)OCCO3)cc1,-19.5,-1.4,-0.4,23.1,81.1*,12.0
CC1(C(=O)OCC(=O)Nc2nc(-c3ccc(F)c(F)c3)cs2)CC1(Cl)Cl (configuration not stated),-5.2,-0.6,19.2,-20.4,72.5*,-87.9
CC(=O)N1CCN(c2cc(-c3ccccc3)nc3cc(-c4cccc(Cl)c4)nn23)CC1,-1.4,-1.0,20.0,6.2,54.9*,-26.7
Cc1c(C(=O)NCc2ccc3c(c2)OCO3)oc2ccc(S(=O)(=O)N3CCCCC3)cc12,-23.8,-0.2,/,6.5,59.1*,12.7
COc1ccc(C(=O)NCCSc2ccccn2)cc1,3.5,1.5,/,-5.8,65.2*,-70.8
CC1=C(C(=O)Nc2ccccc2)C(c2ccncc2)C(C#N)=C(SCC(=O)NC2CC2)N1 (configuration not stated),6.7,0.7,/,-8.9,94.4*,5.9
O=C(NC1CCCCC1)c1noc2c1CCCCC2,0.6,-1.7,-56.7,-2.6,54.7*,-136.4
Cc1ccc(S(=O)(=O)N[C@H]2C=C[C@H](CC(=O)NCCN3CCCCC3)O[C@@H]2CO)cc1,/,/,3.7,/,/,/
COc1ccc2c(c1OC)C(=O)N1c3ccccc3C(=O)N(c3ccccc3F)C21 (configuration not stated),-87.3*,-1.6,/,86.2*,48.7,7.2
O=C(COc1ccc(/C=N/NC(=O)c2cc3ccccc3o2)cc1Cl)Nc1ccccc1,-92.7*,-1.5,/,89.8*,-38.7,-75.4
O=C(O)/C=C/c1cnn(-c2ccccc2)c1,-1.6,1.5,58.8*,20.1,67.1*,5.3
O=[N+]([O-])c1ccc(O)c(C=Nc2ccc3c(c2)OCCO3)c1,12.3,2.2,-43.4,7.5,67.4*,-55.7
O=C(C[C@H]1C[C@@H]2c3cc(NC(=O)Cc4ccncc4)ccc3O[C@@H]2[C@H](CO)O1)NCC1CC1,/,/,-19.0,/,/,/
COc1ccc(NC(=O)C2CCCN2S(=O)(=O)c2cccc3nsnc23)c(OC)c1 (configuration not stated),16.1,0.1,/,-24.5,70.4*,-0.4
O=C(C[C@@H]1C[C@H]2c3cc(NC(=O)Cc4ccncc4)ccc3O[C@H]2[C@@H](CO)O1)NCc1ccc2c(c1)OCO2,/,/,-2.5,/,/,/
CO[C@@H]1CN(C)C(=O)c2cc(NC(=O)C3CC3)ccc2OC[C@@H](C)N(C(=O)c2ccccc2F)C[C@H]1C,/,/,4.6,/,/,/
O=C(/C=C/c1cccnc1)c1ccc([N+](=O)[O-])cc1,-14.5,1.1,20.4,-4.5,17.0,-10.8
CC(=O)/C(N=Nc1cc2c(c([N+](=O)[O-])c1C)C(C)(C)CC2(C)C)=C(\C)O,-0.4,-0.4,/,1.5,96.1*,14.5
CCc1cccc(NC(=O)Cn2cc(C=O)c3ccccc32)c1,-12.1,-0.7,5.4,14.3,71.5*,15.8
Cc1ccc(NC(=O)COc2cccc(C)c2C)cc1S(=O)(=O)N1CCCCCC1,-5.6,-0.4,1.8,39.3,21.3,0.6
O=C(Nc1nc(-c2ccccc2)c(-c2ccccc2)s1)c1ccc(S(=O)(=O)N2CCCCC2)cc1,9.3,-0.7,-1.1,-35.3,-20.5,18.2
SMILES,KKLEB cytotox,hiPSC survival,LGR2 antag,CF NFkB block,TWEAK Fn14 block,HIF-2a block
CCS(=O)(=O)N1CCCC(C(=O)NCCCN2CCCC2=O)C1 (configuration not stated),-1.7,-1.3,/,-0.3,63.5*,6.5
O=C(Nc1ccc(F)cc1)c1nn(-c2ccccc2)c(=O)cc1Cl,-7.9,3.2,74.6*,7.5,55.1*,39.4
CC(C)C(=O)Nc1ccc(NC(=O)c2ccccn2)cn1,3.3,-4.5,/,2.2,75.7*,26.4
CCCCNC(=O)NC1(C(F)(F)F)Oc2ccccc2O1,-19.7,-2.0,17.5,4.4,3.8,18.0
COc1ccc(C)cc1S(=O)(=O)N1CCN(C(=O)c2ncoc2-c2ccc(C)cc2)CC1,7.4,0.3,12.1,1.4,84.9*,12.9
CN1C(=O)c2cc(NC(=O)NC3CCCC3)ccc2OC[C@H]2O[C@H](CC(=O)NCC3CC3)CC[C@H]21,/,/,-4.4,/,/,/
